# Test results reported in PubChem BioAssay (Tox21).
# Records with an inconclusive call do not appear. Where a call stands in place of a potency, no number is given. Activity calls are given as the source filed them. The call rests on the fitted dose curve; in most records, active means well fitted activation curve with a large enough effect in the signal ratio in the repeat runs (not every such curve was filed as active); inconclusive means weak or mixed curves, or effect the other way; inactive means no such curve, though single readings can be large or run the other way; the % refers to the signal ratio.
# Experiment: qHTS assay for small molecule agonists of the antioxidant response element (ARE) signaling pathway (AID 743202)
# Settings: HepG2 ARE-bla reporter, beta-lactamase FRET, 16 h; series mostly up to 73.3 µM
# Description: U.S. Tox21 Program National Center for Advancing Translational Sciences [NCATS] NIH Chemical Genomics Center [NCGC] U.S. Environmental Protection Agency [EPA] National Institutes of Environmental Health Sciences [NIEHS] National Toxicology Program [NTP] U.S. Food and Drug Administration [FDA] Tox21 Assay Overview: Oxidative stress has been implicated in the pathogenesis of a variety of diseases ranging from cancer to neurodegeneration. The antioxidant response element (ARE) signaling pathway plays an important role in the amelioration of oxidative stress. The CellSensor ARE-bla HepG2 cell line (Invitrogen) can be used for analyzing the Nrf2/antioxidant response signaling pathway. Nrf2 (NF-E2-related factor 2) and Nrf1 are transcription factors that bind to AREs and activate these genes. The CellSensor ARE-bla Hep G2 cell line contains a beta-lactamase reporter gene under control of the Antioxidant Response Element (ARE) stably integrated into HepG2 cells. The activation of the report gene under culture conditions can be detected by fluorescence intensity. This cell line has been used to screen the Tox21 10K compound library to identify agonists that induce oxidative stress.
# Tox21 Assay Protocol Summary: The ARE-bla cells were dispensed at 2,000 cells/5 ul/well in 1536-well black wall/clear bottom plates using a Multidrop dispenser. After the assay plates were incubated at a 37 C/5% CO2 incubator for 5 hours, 23 nL of compounds dissolved in DMSO, positive controls or DMSO only was transferred to the assay plate by a pin tool. The plates were incubated at 37 C for 16 hours. After 1 uL of LiveBLAzer B/G FRET substrate was added using a Flying Reagent Dispenser, the plates were incubated at room temperature for 2 hours, and fluorescence intensity was measured by an Envision plate reader.
# Potency means the concentration at half of the fitted maximal effect.
Structure (SMILES),Potency,activation
CCCCS,inactive,–
CCCCNCC,inactive,–
N#CC1(N)CCCCC1,inactive,–
CCCc1ncc(C(=O)O)s1,inactive,–
CCN(CC)CC,inactive,–
CCCCCC(CC)OC(=O)CCCOc1ccc(Cl)cc1Cl (stereo not given),inactive,–
CCCCCC(=O)CC,inactive,–
CCN(CC)CC(=O)Oc1ccc(NC(C)=O)cc1,inactive,–
O=C(O)CCC(=O)Nc1ccc(S(=O)(=O)Nc2nccs2)cc1,inactive,–
O=S(=O)(O)CC(O)CCl (stereo not given),inactive,–
CCCCCCCCCCCBr,inactive,–
N=C(N)N1CCc2ccccc2C1,–,-8.74% [at 8.36 µM] (inactive)
Cc1ccc(O)c([N+](=O)[O-])c1,inactive,–
CCCCCCCCCCCCCCBr,inactive,–
COc1cc2nc(N3CCN(C(=O)C4CCCO4)CC3)nc(N)c2cc1OC (stereo not given),inactive,–
CC(C)(C)c1ccc(C(=O)CCCCl)cc1,inactive,–
COC(=O)c1cc(Cl)c(NC(C)=O)cc1OC,inactive,–
CC(=O)c1ccc(O)c(C(N)=O)c1,inactive,–
CC(C)(C)C(=O)NCCCC(=O)O,inactive,–
CC(=O)Nc1ccc(S(=O)(=O)Nc2cc(C)on2)cc1,inactive,–

Structure (SMILES),Potency,activation
CCc1ccc(CC)cc1,inactive,–
COCc1nnc(-c2ccc[n+]([O-])c2)n1-c1c(Cl)c(Cl)cc2[nH]c(=O)c(=O)[nH]c12,inactive,–
CCCC(=O)OC,inactive,–
CC(C)(O)c1ccc(C(C)(C)O)cc1,inactive,–
CC(C)OCCO,inactive,–
N#Cc1cc(NC(=O)C(=O)O)c(Cl)c(NC(=O)C(=O)O)c1,inactive,–
CC12CCCC=C1C(=O)OC2=O (stereo not given),inactive,–
Cc1ccc(OC(=O)CC(C)C)cc1,inactive,–
Cc1ccc2cccnc2c1,inactive,–
Cc1cccc(N)n1,inactive,–
O=c1c(O)c(O)c1=O,inactive,–
N=C(N)N,inactive,–
CCN1CCN(C(=O)N[C@@H](C(=O)N[C@@H]2C(=O)N3[C@@H]2SC(C)(C)[C@H]3C(=O)O)c2ccccc2)C(=O)C1=O,inactive,–
O=C(O)Cc1c(Cl)ccc(Cl)c1Cl,inactive,–
CO/N=C(\C(=O)O)c1csc(NC(=O)CCl)n1,13.3 µM (active),–
O=C(CCBr)N1CCN(C(=O)CCBr)CC1,13.3 µM (active),–
COC(=O)c1ccc(C(=O)O)cc1,inactive,–
CN(C)CCc1c[nH]c2ccc(CS(=O)(=O)N3CCCC3)cc12,inactive,–
COc1cc(C(=O)NC2CCCNC2)cc(OC)c1OC (stereo not given),inactive,–
O=c1[nH]c(=O)c2cn[nH]c2[nH]1,inactive,–
